ALOX12 inh: inhibitors of human 12S-lipoxygenase ALOX12; purified 12hLO, xylenol orange hydroperoxide absorbance; Potency, µM (doses to about 108 µM), for the others: top-dose activity change, negative = inhibition, hits mostly inhibitors; actives 1.1% (n = 580,000); AID 1671190; further: on the % scale 0 is the no-effect control and ±100 the full control effect
Target sequence (P18054 whole entry, looked up): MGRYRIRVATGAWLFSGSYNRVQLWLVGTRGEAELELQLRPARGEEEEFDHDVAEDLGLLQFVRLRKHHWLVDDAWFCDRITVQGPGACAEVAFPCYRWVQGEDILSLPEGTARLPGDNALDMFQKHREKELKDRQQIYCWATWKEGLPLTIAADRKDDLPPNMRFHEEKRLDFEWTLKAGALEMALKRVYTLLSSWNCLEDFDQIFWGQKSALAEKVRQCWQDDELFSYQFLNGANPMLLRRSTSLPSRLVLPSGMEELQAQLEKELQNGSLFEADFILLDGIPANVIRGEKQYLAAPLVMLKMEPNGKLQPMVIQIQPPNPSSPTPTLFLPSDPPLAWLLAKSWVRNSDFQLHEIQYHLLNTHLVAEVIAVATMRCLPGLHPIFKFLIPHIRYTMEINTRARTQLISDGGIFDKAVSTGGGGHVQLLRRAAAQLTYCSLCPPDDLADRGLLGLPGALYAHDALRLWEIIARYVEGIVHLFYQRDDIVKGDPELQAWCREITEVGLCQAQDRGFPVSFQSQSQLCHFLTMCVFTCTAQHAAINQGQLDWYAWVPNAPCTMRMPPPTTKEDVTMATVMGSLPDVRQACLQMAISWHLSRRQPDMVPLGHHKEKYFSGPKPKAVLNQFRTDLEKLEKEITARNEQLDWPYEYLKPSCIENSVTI
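Purified human 12hLO (150 nM final) in 25 mM Hepes, 0.01% Triton X-100, pH 7.0 was preincubated 15 min at room temperature with compound. Then 40 uM arachidonic acid was added, 30 min. Hydroperoxide was read by Fe-XO absorbance ratio 573/405 nm.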
GLP-1R agonist: GLP-1 receptor (human) agonism; P43220; HEK293 GLP-1R CRE-luciferase, luminescence, 4-6 h; cells express a hypersensitive GLP-1R form; Potency, µM (highest dose often 45.6 µM), for inactives: top-dose activation, hits mostly activators; actives 0.007% (n = 380,000); further: % of control where 0% means no effect
GLP-1R inv ag: inverse agonists of human GLP-1 receptor; actives 1.6% (n = 410,000); P43220; AID 624417; HEK293 GLP-1R CRE-luciferase, luminescence, 24 h; GLP-1R form is constitutively active; Potency, µM (highest dose often 38.3 µM), for inactives: top-dose activity change, negative = inhibition, actives largely listed as inhibitors; further: on the % scale 0 is the no-effect control and ±100 the full control effect; nearly all actives have a fitted effect of over 55% in size
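Seeding at 200 cells/uL, 12 h culture, 24 hr compound treatment, then luciferase reagent and a luminescence read; cells are HEK293 stably expressing a constitutively active GLP-1R plus cAMP-responsive luciferase.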
Glioma ERSR ind: inducers of ER stress response in human glioma cells; U87-MG GRP78 promoter luciferase reporter, 16 h; Potency, µM, without a hit: top-dose activation, usual class: activators; actives 0.02% (n = 420,000); further: series mostly up to about 76 µM; % of control where 0% means no effect; nearly all actives have a fitted effect of over 35% in size
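Stably transfected U87-MG glioma cells carrying a GRP78-based luciferase sensor; 16 h compound incubation. Luminescence end-point read 10 min after Bright-Glo addition at room temperature.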
PTHR1 agonist: PTHR1 (human) receptor agonism. AID 743266. actives 0.075% (n = 410,000). Potency, µM (highest dose often 115 µM), inactives show at the top dose activation, usual class: activators. HEK293 GP2 PTHR1 cells, GloSensor cAMP luminescence, 1 h. Q03431; further: nearly all actives have a fitted effect of over 55% in size
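HEK-293-derived GP2 cells expressing PTHR1 and a GloSensor cAMP reporter, 3,000/well, plated overnight, given luciferin plus IBMX (each 0.5 mM as added) for 1 h at 37 °C, then compound for 1 h at 37 °C. Luminescence was read after 15 min at room temperature.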
GLS inh: inhibitors of human glutaminase (GLS). O94925. GLS enzymatic activity, qHTS titration. Potency, µM (titrated, usually from 45.5 µM), without a hit: top-dose activity change, negative = inhibition, most hits filed as inhibitors. actives 0.21% (n = 410,000). AID 624170; further: on the % scale 0 is the no-effect control and ±100 the full control effect
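Read-out is an Amplex red fluorescence increase coupled through glutamate oxidase and HRP, measured before and after 30 min room-temperature incubation. hKGA is in 45 mM KH2PO4 (pH 8.2) with 0.02% Tween-20; glutamine added as 1mM solution.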
Starred values were filed as active, the others as inactive; i = inactive; u = inconclusive; x = no result shown; [ ] = remark or other dose. Rows were chosen to be rich in hits. Some 2.3% of all compounds tested hit in one or more screens of this group. The call rests on the fitted dose curve; in most records, active means well fitted curve in the direction sought with a large enough effect; inconclusive means small, poorly fitted or top-dose-only effect, or another doubt; inactive means no such curve, though single readings can be large; an effect the other way counts as inactive or inconclusive. Potency means the concentration at half of the fitted maximal effect.

SMILES	ALOX12 inh	GLP-1R agonist	GLP-1R inv ag	Glioma ERSR ind	PTHR1 agonist	GLS inh
Cc1cccc(OCCNC(=O)c2cccc(Oc3ccc(C(F)(F)F)cc3[N+](=O)[O-])c2)c1	-2.0%	-2.0%	2.51µM*	-2.4%	-11.7%	1.8%
Cc1nc2ncnn2c(N2CCN(C(c3ccccc3)c3ccccc3)CC2)c1C	-13.7%	-2.4%	0.0%	-3.3%	-24.6%[57.5 µM]	-2.1%
Oc1c(C(Nc2cccnc2)c2ccc(C(F)(F)F)cc2)ccc2cccnc12 (stereo unspecified)	x	x	x	-4.3%	x	x
C=CCN(CC=C)Cc1cc(=O)oc2cc(OC)c(Cl)cc12	u	20.1%	u	-4.0%	-63.3%	18.4%
CCOc1cc(C(=O)N(c2cc(C)cc(C)c2)C2C=CS(=O)(=O)C2)cc(OCC)c1OCC (stereo unspecified)	2.6%	x	x	x	x	x
O=C(Cn1ncc2ccccc2c1=O)NC1CCCc2c1[nH]c1ccccc21 (stereo unspecified)	28.2µM*	x	x	x	x	x
Cc1sc2c(c1C)CN(C(C)C)CN2C(=O)c1ccccc1	6.31µM*	x	x	x	x	x
CCCn1c(N)c(N2CCCCC2)c(=O)n(CC(=O)Nc2ccc(C(C)=O)cc2)c1=O	5.3%	-2.4%	10.4%	-3.0%	-3.8%	4.47µM*
Cc1cc(-c2ccccc2)cc(C)n1	-0.1%	7.5%	10.3%	-1.0%	-13.7%	1.2%
Cc1c(-c2ccccc2)oc2c(C(=O)N(C)C3CCCCC3)cccc2c1=O	12.3%	x	x	x	x	x
COC(=O)C(Cc1ccccc1)NC(=S)NC(=O)c1ccccc1 (stereo unspecified)	u	-2.2%	u	0.3%	-4.0%	-14.8%
Cc1ccc(NC(=O)CSc2ncc(-c3ccc(Cl)cc3)o2)cc1C	-1.8%	x	x	x	x	x
Cc1sc(N2CCCC2)nc1-c1ccc(NS(C)(=O)=O)cc1	35.5µM*	x	x	x	x	x
CCc1cccc(NC(=O)c2cc(-c3ccc[nH]3)n[nH]2)c1	22.4µM*	x	x	x	x	x
CCNC(=O)Nc1ccc2c(c1)c(=O)n(C)n2Cc1ccc(Cl)cc1	14.1µM*	-0.2%	14.1%	1.2%	i	1.1%
COc1cccc(C(=O)Nc2ccccc2N2CCCC2)c1	u	1.0%	2.2%	-1.1%	-10.0%[57.5 µM]	15.7%
C=CCNC(=O)NC(=O)CN1CCN(c2oc(-c3ccco3)nc2C#N)CC1	-2.0%	x	x	x	x	x
C(#Cc1ccc(C#CCN2CCCC2)cc1)CN1CCCC1	17.3%	5.7%	3.55µM*	-2.2%	-18.7%	-7.1%
O=C(COc1cccc(F)c1)Nc1ccc(-n2cnnn2)cc1	10.6%	x	x	x	x	x
CC(C)C(C)NC(=O)CCn1cnc2c1c(=O)n(C)c(=O)n2C (stereo unspecified)	-12.8%	x	x	x	x	x
C[C@H](c1ccccc1)N1C[C@H](COCc2ccccc2)Oc2cc(N3CC[C@H](O)C3)ccc2S1(=O)=O	-25.5%	4.1%	10µM*	x	-7.9%	0.0%
CC1CCCN(C(=O)COc2ccc(-c3ccccc3)cc2)C1 (stereo unspecified)	0.4%	18.8%	11.2µM*	5.2%	i	0.3%
O=C(Nc1cccc(OCC(=O)N2CCOCC2)c1)c1cccc([N+](=O)[O-])c1	-2.1%	1.5%	15.2%	-3.1%	i	-1.5%
O=C(Cn1ccc2ccc(Cl)cc21)N1CCOCC1	11.5%	x	x	x	x	x
COc1ccc(/C=C2\CCn3c2nc2cc(C(=O)O)ccc2c3=O)cc1O	-26.9%	-8.3%	5.7%	-1.2%	26.0%	6.31µM*
SMILES	ALOX12 inh	GLP-1R agonist	GLP-1R inv ag	Glioma ERSR ind	PTHR1 agonist	GLS inh
COc1cc(/C=C(/C#N)C(=O)OC(C)C)cc(Cl)c1O	20µM*	x	x	x	x	x
O=C(COc1cccc(-c2nnc3n2CCCC3)c1)Nc1ccc(Br)cc1	-0.6%	x	x	x	x	x
C(=N\N=C(c1ccccc1)c1ccccc1)/c1ccncc1	-14.8%	x	x	x	x	x
O=c1c2c([N+](=O)[O-])cc([N+](=O)[O-])cc2sn1-c1ccc(Br)cc1	x	-1.4%	-43.9%	2.3%	15.8%	11.2µM*
N#C/C(=C\c1ccc(O)c(Br)c1)c1nc2ccccc2[nH]1	-7.1%	x	x	x	x	x
Cc1cc(OCCCCCNCCO)cc(C)c1Cl	0.0%	-1.5%	-5.4%	-7.3%	i	0.8%
O=C(Nc1ccc2oc(-c3ccncc3)nc2c1)c1cc(Cl)ccc1Cl	6.6%	x	x	x	x	x
O=C(NCc1cccnc1)C1c2ccccc2C(=O)N(Cc2ccccc2)C12CCCCC2 (stereo unspecified)	2.7%	x	x	x	x	x
COc1ccc(C(=O)O/N=C(\N)Cc2ccc(Cl)c(Cl)c2)cc1OC	-3.9%	-24.0%	u	-14.5%	u	5.8%
O=C(CCc1ccccc1)N1CCC2(CC1)NC(=O)N(c1ccccc1)N2	2.24µM*	x	x	x	x	x
Clc1ccccc1OCCCn1ccnc1	0.355µM*	-1.6%	9.8%	-0.3%	-37.4%	-11.2%
COC(=O)CC1(C(=O)OC)Oc2ccc(Br)cc2C(=O)N1c1cc(Cl)cc(Cl)c1 (stereo unspecified)	0.0%	9.0%	u	-3.4%	-25.2%	-5.3%
O=C(CCN1CCC(c2ccccc2)C1)c1ccco1 (stereo unspecified)	-23.3%	x	x	x	x	x
CCCC(=O)N(Cc1cc(=O)[nH]c2ccccc12)c1cccc(C)c1	-21.0%	8.1%	-13.9%	0.8%	i	-1.0%
Cc1nn(Cc2ccc(Cl)c(Cl)c2)c(C)c1NC(=O)c1cn(-c2ccccc2)nc1-c1ccccc1	0.0%	-0.7%	10µM*	-5.5%	-4.9%[57.5 µM]	-2.6%
Cn1c(C=O)c(C#Cc2ccccc2)c2ccccc21	-3.2%	16.4%	u	-1.9%	i	0.4%
CC(C)(C)OC(=O)N(CCc1ccccc1)Cc1cccc(OCc2cccc(NC(=O)c3ccccc3)c2)c1	-3.7%	-2.6%	10µM*	-1.2%	-20.5%	37.6%
COc1ccc(-c2nc(Cn3c(SCc4ccc(C)cc4)nc4cccnc43)c(C)o2)cc1OC	3.1%	x	10µM*	-5.1%	-51.8%	6.0%
O=C(Nc1ccc(Cl)cc1)[C@@H]1[C@@H]2C(=O)N(c3ccc(Cl)cc3)C(=O)[C@@H]2[C@H]2C=CC=NN21	u	-27.6%	-27.0%	-1.7%	-10.5%	-3.5%
COc1ccc(/C=C/C(=O)c2cc3c(cc2N)OCO3)cc1	35.5µM*	9.6%	33.4%	0.8%	-29.8%	u
CCC(C)c1ccc(-n2c(=O)c3ccccc3n3c(=S)[nH]nc23)cc1 (stereo unspecified)	-22.8%	16.8%	8.6%	2.9%	i	5.2%
Cc1ccc(S(=O)(=O)N(C)C(C)c2cc3ccccc3o2)cc1C (stereo unspecified)	0.5%	x	x	x	x	x
CCC(=O)NC(c1ccc(OC)cc1)c1c(O)ccc2ccccc12 (stereo unspecified)	-8.5%	-4.9%	3.55µM*	-2.7%	-7.9%	8.2%
